Holding throughout (assay): PBM; 200 nM protein, PBS
Holding throughout (settings): dsDNA, one strand shown

The target of assay [1] is T1, VENTX (Homo sapiens, UniProt O95231 78-163, R121Q).
T1 sequence: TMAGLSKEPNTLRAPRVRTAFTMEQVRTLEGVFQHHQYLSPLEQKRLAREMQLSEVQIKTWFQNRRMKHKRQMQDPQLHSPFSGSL

Assay [2] has as its target HOXA4 (Homo sapiens, UniProt Q00056 201-287, W262R).
Assay [3] deals with T2, VENTX (Homo sapiens, UniProt O95231 78-163).
T2 sequence: T1 sequence with Q44R

The target of assay [4] is T3, VENTX (Homo sapiens, UniProt O95231 78-163, Y115F).
T3 sequence: T1 sequence with Y38F, Q44R

The target of assay [5] is HOXA4 (Homo sapiens, UniProt Q00056 201-287, R217L).
Chain of HOXA4 (Homo sapiens, UniProt Q00056 201-287, R217L) (Q00056 201-287 R217L): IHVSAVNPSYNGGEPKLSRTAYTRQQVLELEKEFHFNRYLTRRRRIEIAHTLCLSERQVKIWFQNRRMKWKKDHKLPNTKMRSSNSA
For assay [6], the target named is HOXA4 (Homo sapiens, UniProt Q00056 201-287).
Chain of HOXA4 (Homo sapiens, UniProt Q00056 201-287) (Q00056 201-287): as the sequence (Q00056 201-287 R217L) above, with L17R counted along it
Assay [7] has as its target HOXA4 (Homo sapiens, UniProt Q00056 201-287, W262F).
Assay [8] deals with HOXC9 (Homo sapiens, UniProt P31274 178-260, K195R).
Chain of HOXC9 (Homo sapiens, UniProt P31274 178-260, K195R) (P31274 178-260 K195R): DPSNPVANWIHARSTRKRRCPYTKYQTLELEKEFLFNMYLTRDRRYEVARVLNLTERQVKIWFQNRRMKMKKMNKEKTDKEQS
The target of assay [9] is HOXC9 (Homo sapiens, UniProt P31274 178-260).
Chain of HOXC9 (Homo sapiens, UniProt P31274 178-260) (P31274 178-260): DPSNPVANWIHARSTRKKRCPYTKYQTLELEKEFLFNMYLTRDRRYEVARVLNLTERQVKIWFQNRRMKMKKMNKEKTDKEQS
Assay [10] deals with HOXC9 (Homo sapiens, UniProt P31274 178-260, R193K).
Chain of HOXC9 (Homo sapiens, UniProt P31274 178-260, R193K) (P31274 178-260 R193K): as the sequence (P31274 178-260) above, with R16K counted along it
The target of assay [11] is HOXC9 (Homo sapiens, UniProt P31274 178-260, R222W).
Chain of HOXC9 (Homo sapiens, UniProt P31274 178-260, R222W) (P31274 178-260 R222W): as the sequence (P31274 178-260) above, with R45W counted along it
For assay [12], the target named is T4, SIX6 (Homo sapiens, UniProt O95475 114-200, L167I).
T4 sequence: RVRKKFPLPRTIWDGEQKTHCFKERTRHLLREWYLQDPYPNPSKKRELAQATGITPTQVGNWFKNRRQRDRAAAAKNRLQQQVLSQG

In assay [13] the target is T5, SIX6 (Homo sapiens, UniProt O95475 114-200, L143V).
T5 sequence: T4 sequence with L30V, I54L

The target in assay [14] is HOXC10 (Homo sapiens, UniProt Q9NYD6 254-340).
Chain of HOXC10 (Homo sapiens, UniProt Q9NYD6 254-340) (Q9NYD6 254-340): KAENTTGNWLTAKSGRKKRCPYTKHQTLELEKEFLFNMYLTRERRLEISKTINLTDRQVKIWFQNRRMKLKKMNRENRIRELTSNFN
The target in assay [15] is T6, SIX6 (Homo sapiens, UniProt O95475 114-200, H141N).
T6 sequence: T4 sequence with H28N, I54L

Assay [16] concerns the target T7, SIX6 (Homo sapiens, UniProt O95475 114-200, T165P).
T7 sequence: T4 sequence with T52P, I54L

Assay [17] addresses T8, SIX6 (Homo sapiens, UniProt O95475 114-200, L167M).
T8 sequence: T4 sequence with I54M

For assay [18], the target named is T9, SIX6 (Homo sapiens, UniProt O95475 114-200, L143M).
T9 sequence: T4 sequence with L30M, I54L

The target of assay [19] is T10, SIX6 (Homo sapiens, UniProt O95475 114-200, L143I).
T10 sequence: T4 sequence with L30I, I54L

Assay [20] has as its target T11, SIX6 (Homo sapiens, UniProt O95475 114-200, T165G).
T11 sequence: T4 sequence with T52G, I54L

For assay [21], the target named is T12, SIX6 (Homo sapiens, UniProt O95475 114-200, T139Q).
T12 sequence: T4 sequence with T26Q, I54L

In assay [22] the target is T13, SIX6 (Homo sapiens, UniProt O95475 114-200, T165A).
T13 sequence: T4 sequence with T52A, I54L

Assay [23] concerns the target HOXC10 (Homo sapiens, UniProt Q9NYD6 254-340, K271E).
Assay [24] has as its target T14, SIX6 (Homo sapiens, UniProt O95475 114-200, L167V).
T14 sequence: T4 sequence with I54V

Assay [25] has as its target PROP1 (Homo sapiens, UniProt O75360 56-141).
Assay [26] has as its target T15, SIX6 (Homo sapiens, UniProt O95475 114-200).
T15 sequence: T4 sequence with I54L

The target in assay [27] is PROP1 (Homo sapiens, UniProt O75360 56-141, R99H).
Chain of PROP1 (Homo sapiens, UniProt O75360 56-141, R99H) (O75360 56-141 R99H): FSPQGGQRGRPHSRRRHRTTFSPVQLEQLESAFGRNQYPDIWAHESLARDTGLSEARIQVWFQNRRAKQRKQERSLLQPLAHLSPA
The target in assay [28] is T16, SIX6 (Homo sapiens, UniProt O95475 114-200, T165I).
T16 sequence: T4 sequence with T52I, I54L

Assay [29] addresses PROP1 (Homo sapiens, UniProt O75360 56-141, F88S).
Assay [30] concerns the target HOXB9 (Homo sapiens, UniProt P17482 171-250, T197M).
Assay [31] concerns the target HOXB9 (Homo sapiens, UniProt P17482 171-250).
Assay [32] deals with HOXB9 (Homo sapiens, UniProt P17482 171-250, R186Q).
Chain of HOXB9 (Homo sapiens, UniProt P17482 171-250, R186Q) (P17482 171-250 R186Q): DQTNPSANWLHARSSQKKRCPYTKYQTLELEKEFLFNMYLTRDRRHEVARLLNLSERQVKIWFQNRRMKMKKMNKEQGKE

Positions count from the first letter of the chain named.

Chain of HOXA4 (Homo sapiens, UniProt Q00056 201-287, W262R) (Q00056 201-287 W262R): as the sequence (Q00056 201-287 R217L) above, with L17R, W62R counted along it
Chain of HOXA4 (Homo sapiens, UniProt Q00056 201-287, W262F) (Q00056 201-287 W262F): as the sequence (Q00056 201-287 R217L) above, with L17R, W62F counted along it
Chain of PROP1 (Homo sapiens, UniProt O75360 56-141) (O75360 56-141): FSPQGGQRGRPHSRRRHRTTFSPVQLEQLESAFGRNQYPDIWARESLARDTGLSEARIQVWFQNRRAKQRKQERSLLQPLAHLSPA
Chain of HOXB9 (Homo sapiens, UniProt P17482 171-250) (P17482 171-250): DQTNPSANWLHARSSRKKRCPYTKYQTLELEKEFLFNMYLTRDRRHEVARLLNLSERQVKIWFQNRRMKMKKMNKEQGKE
Chain of HOXC10 (Homo sapiens, UniProt Q9NYD6 254-340, K271E) (Q9NYD6 254-340 K271E): as the sequence (Q9NYD6 254-340) above, with K18E counted along it
Chain of HOXB9 (Homo sapiens, UniProt P17482 171-250, T197M) (P17482 171-250 T197M): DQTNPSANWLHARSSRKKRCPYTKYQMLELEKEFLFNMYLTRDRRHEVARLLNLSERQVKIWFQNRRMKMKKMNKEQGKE
Chain of PROP1 (Homo sapiens, UniProt O75360 56-141, F88S) (O75360 56-141 F88S): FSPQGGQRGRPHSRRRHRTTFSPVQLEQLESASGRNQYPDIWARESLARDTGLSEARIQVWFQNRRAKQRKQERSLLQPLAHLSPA

In the case of CCAGGGCC, the binding signal is 8.11 upbm affinity estimate (log intensity, higher = more binding, comparable within an allelic series) in assay [1]; 9.65 upbm affinity estimate (log intensity, higher = more binding, comparable within an allelic series) in assay [2]; 8.27 upbm affinity estimate (log intensity, higher = more binding, comparable within an allelic series) in assay [3]; 8.19 upbm affinity estimate (log intensity, higher = more binding, comparable within an allelic series) in assay [4]; 9.71 upbm affinity estimate (log intensity, higher = more binding, comparable within an allelic series) in assay [5]; 9.79 upbm affinity estimate (log intensity, higher = more binding, comparable within an allelic series) in assay [6]. In addition, the binding signal in assay [7] was 9.73 upbm affinity estimate (log intensity, higher = more binding, comparable within an allelic series).

Take CCGTCCGC: the binding signal was 7.99 upbm affinity estimate (log intensity, higher = more binding, comparable within an allelic series) in assay [1]; 9.35 upbm affinity estimate (log intensity, higher = more binding, comparable within an allelic series) in assay [8]; 8.02 upbm affinity estimate (log intensity, higher = more binding, comparable within an allelic series) in [3]; 7.93 upbm affinity estimate (log intensity, higher = more binding, comparable within an allelic series) in assay [4]; 9.48 upbm affinity estimate (log intensity, higher = more binding, comparable within an allelic series) in assay [9]; 9.36 upbm affinity estimate (log intensity, higher = more binding, comparable within an allelic series) in assay [10]. Further, the binding signal in [11] is 9.54 upbm affinity estimate (log intensity, higher = more binding, comparable within an allelic series).

Consider GTATTAAA, for which the binding signal was 9.94 upbm affinity estimate (log intensity, higher = more binding, comparable within an allelic series) in assay [1] and 10.3 upbm affinity estimate (log intensity, higher = more binding, comparable within an allelic series) in assay [3].

As to GGGAGGAC, the binding signal in assay [1] is 8.23 upbm affinity estimate (log intensity, higher = more binding, comparable within an allelic series); in assay [2], 9.79 upbm affinity estimate (log intensity, higher = more binding, comparable within an allelic series); in assay [3], 8.18 upbm affinity estimate (log intensity, higher = more binding, comparable within an allelic series); in [4], 8.28 upbm affinity estimate (log intensity, higher = more binding, comparable within an allelic series); in assay [5] it was 9.91 upbm affinity estimate (log intensity, higher = more binding, comparable within an allelic series); in assay [6] it was 10.1 upbm affinity estimate (log intensity, higher = more binding, comparable within an allelic series). In assay [7], the binding signal is 9.92 upbm affinity estimate (log intensity, higher = more binding, comparable within an allelic series).

On to GCTTGGCC, for which the binding signal in assay [1] was 7.86 upbm affinity estimate (log intensity, higher = more binding, comparable within an allelic series); in assay [12], 8.94 upbm affinity estimate (log intensity, higher = more binding, comparable within an allelic series); in assay [8], 9.68 upbm affinity estimate (log intensity, higher = more binding, comparable within an allelic series); in assay [3], 7.97 upbm affinity estimate (log intensity, higher = more binding, comparable within an allelic series); in [13], 8.84 upbm affinity estimate (log intensity, higher = more binding, comparable within an allelic series); in assay [14], 10.1 upbm affinity estimate (log intensity, higher = more binding, comparable within an allelic series). Besides, the binding signal in assay [15] is 8.96 upbm affinity estimate (log intensity, higher = more binding, comparable within an allelic series); in assay [16] it was 8.86 upbm affinity estimate (log intensity, higher = more binding, comparable within an allelic series); in [4], 7.9 upbm affinity estimate (log intensity, higher = more binding, comparable within an allelic series); in [17], 8.89 upbm affinity estimate (log intensity, higher = more binding, comparable within an allelic series); in [18] it was 8.89 upbm affinity estimate (log intensity, higher = more binding, comparable within an allelic series); in assay [19], 8.86 upbm affinity estimate (log intensity, higher = more binding, comparable within an allelic series). Moreover, the binding signal in assay [20] was 8.99 upbm affinity estimate (log intensity, higher = more binding, comparable within an allelic series); in [21], 9.01 upbm affinity estimate (log intensity, higher = more binding, comparable within an allelic series); in [9], 9.78 upbm affinity estimate (log intensity, higher = more binding, comparable within an allelic series); in assay [22], 8.94 upbm affinity estimate (log intensity, higher = more binding, comparable within an allelic series); in assay [10], 9.65 upbm affinity estimate (log intensity, higher = more binding, comparable within an allelic series); in assay [23] it was 10 upbm affinity estimate (log intensity, higher = more binding, comparable within an allelic series). In addition, the binding signal is 8.95 upbm affinity estimate (log intensity, higher = more binding, comparable within an allelic series) in assay [24]; 6.59 upbm affinity estimate (log intensity, higher = more binding, comparable within an allelic series) in assay [25]; 8.89 upbm affinity estimate (log intensity, higher = more binding, comparable within an allelic series) in assay [26]; 6.63 upbm affinity estimate (log intensity, higher = more binding, comparable within an allelic series) in [27]; 8.91 upbm affinity estimate (log intensity, higher = more binding, comparable within an allelic series) in assay [28]; 9.69 upbm affinity estimate (log intensity, higher = more binding, comparable within an allelic series) in [11]. For the same sequence, in assay [29], the binding signal was 6.65 upbm affinity estimate (log intensity, higher = more binding, comparable within an allelic series).

As for CTCCCGAG, the binding signal in assay [1] is 8.03 upbm affinity estimate (log intensity, higher = more binding, comparable within an allelic series); in assay [30], 8.41 upbm affinity estimate (log intensity, higher = more binding, comparable within an allelic series); in assay [3], 8.1 upbm affinity estimate (log intensity, higher = more binding, comparable within an allelic series); in assay [4] it was 8.07 upbm affinity estimate (log intensity, higher = more binding, comparable within an allelic series); in assay [31], 8.42 upbm affinity estimate (log intensity, higher = more binding, comparable within an allelic series); in assay [32], 8.44 upbm affinity estimate (log intensity, higher = more binding, comparable within an allelic series).

(Values after paper PMC11006913.)
